Only some compounds are listed: those with a hit (about 2.7% of all), similar ones and a draw of the others.
aDG glyco up: alpha-DG glycosylation activation; hit rate 0.22% among 360,000; AID 624168; Pro5-aDG cells, alpha-DG glycosylation AlphaScreen (IIH6); 0% Pro5, 100% B10-LARGE cell signal; activation, % at 10 µM;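 active = activation of at least 8% versus controls, or a plate z-score of at least 8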;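 note: Pro5 are CHO cells carrying HIG-tagged alpha-DG that lacks glycosylation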
NadD block: inhibitors of Staphylococcus aureus NadD | hit rate 0.78% among 360,000 | AID 602399 | purified NadD enzyme, colorimetric absorbance read-out | inhibition, % at 20 µM; in the data active = inhibition above about 26%
MPTP inh: permeability transition pore inhibition; isolated mouse mitochondria, Ca2+ swelling absorbance, 30 min; inhibition, % at 10 µM; hit rate 1.4% among 360,000;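 active = inhibition of 50% or more, scaled per plate between neutral and stimulator controls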;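 note: 0% = DMSO wells given calcium and 100% = 1 mM EGTA wells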
H9c2 TAG inh: triacylglycerol accumulation inhibition; H9c2 cells, Nile Red lipid (TAG) fluorescence; cells loaded with 200 µM oleic acid; inhibition, % at 12.5 µM; hit rate 0.66% among 230,000; AID 651582;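 active = pattern-corrected inhibition of lipid staining of at least 50% with the nuclear-stain viability signal not falling by more than 50%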;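 note: 0% = DMSO wells and 100% = triacsin C control wells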
Rh123 counter: mitochondrial membrane potential, counter-screen; isolated mitochondria, Rhodamine 123 fluorescence; hit rate 78% among 5,000; shares compounds with MPTP inh; inhibition, % at 10 µM; in the data active = inhibition above about 22%;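 note: 0% = DMSO vehicle and 100% = positive control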
MPTP swell DR: dose response confirmation of mitochondrial permeability transition pore inhibitors. isolated mitochondria swelling, absorbance. IC50, µM. hit rate 58% among 780. shares compounds with MPTP inh. AID 651561; in the data active = IC50 below about 20 µM
MPTP counter DR: MPTP inhibitor counter-screen activity, dose response; IC50, µM; shares compounds with MPTP inh; AID 651564; hit rate 49% among 780; isolated mitochondria counterscreen, fluorescence read-out; in the data active = IC50 below about 80 µM
* = called active by the depositor; x = no result given.

SMILES	aDG glyco up	NadD block	MPTP inh	H9c2 TAG inh	Rh123 counter	others
CC(C)(O)C#Cc1ccc(N2C(c3ccsc3)=Cc3ccc(F)cc3C2c2c[nH]c3ccc(C#N)cc23)cc1 (configuration not stated)	0	15	3	x	x
COc1ccc(CNC(=O)c2ccc(N3CCC4(CC3)CC(c3ccc(Cl)cc3)=NO4)c(NC(=O)c3ccccc3)c2)cc1	0	26	0	14	x
Cc1ncc([N+](=O)[O-])n1CCOC(=O)Nc1ccc([N+](=O)[O-])cc1	0	-1	77*	x	71*
COCCN1C=C(C(=O)OC)C(c2ccccc2C(F)(F)F)C(C(=O)OC)=C1	0	-3	2	10	x
OCc1nc2ccccc2n1Cc1ccc(Cl)cc1	0	-1	1	6	x
c1ccc(-c2cc(-c3nc4ccccc4[nH]3)c3ccccc3n2)cc1	0	12	98*	x	83*
COc1ccc(Cl)cc1Nc1nc(-c2sc(NC(=O)c3ccco3)nc2C)cs1	0	24	-1	20	x
CC(=O)c1c(C)[nH]c(C(=O)OCC(=O)N2CC(C)OC(C)C2)c1C (configuration not stated)	0	-4	0	9	x
CCOC(=O)c1c[nH]c(=S)n(-c2ccccc2)c1=O	0	-2	-3	-8	x
CCN1/C(=C/c2ccc3cc(C)cc(C)c3[n+]2CC)Sc2cc(C)ccc21	2	15	87*	-95	97*
Cc1cc(SCC(=O)N/N=C/c2ccc(O)cc2O)c(C)cc1Br	0	-2	91*	x	56*
C/C(=N\NC(=O)c1cc2ccccc2cc1O)c1cc2ccccc2o1	0	49*	98*	3	57*
O=C(O)/C=C1\NC(=O)c2ccccc21	0	3	-3	4	x
CCC(Oc1ccc(Br)cc1)C(=O)N1CCN(c2ncccn2)CC1 (configuration not stated)	0	-3	0	-10	x
CC1=C(C)/C(=N\OS(=O)(=O)c2ccc(C)cc2)C=CC1=O	0	-5	98*	75	104*
Cc1cc(NS(=O)(=O)c2ccc(NC(=O)c3cc(-c4cccnc4)nc4ccc(Cl)cc34)cc2)no1	0	12	-2	x	x
CSc1nc2ccc(NS(=O)(=O)c3c(Cl)cccc3Cl)cc2s1	0	2	1	x	x
Cc1nc2ccc(S(=O)(=O)Nc3ccccc3C)cc2s1	0	-8	0	x	x
Cc1ccc(C(=O)N(CC(=O)NC2CCCC2)c2ccccc2Cl)s1	0	-3	-2	x	x
Cc1cccc2sc(NNC(=O)c3ccc(S(=O)(=O)N4CCCC(C)C4)cc3)nc12 (configuration not stated)	0	23	25	3	x
COc1ccccc1NC(=O)COc1ccc2ccccc2c1	0	-8	-2	-5	x
CCn1c(O)c(/C=C2\C=Nc3ccccc32)sc1=Nc1ccccc1	0	6	53*	x	59*
Cc1ccccc1NC(=O)Nc1ccc(C(F)(F)F)cc1	3	-3	80*	-10	87*
COC(=O)c1nc(NC(=O)c2ccc(Br)cc2)n[nH]1	0	-2	77*	1	6	MPTP swell DR=>100;MPTP counter DR=>80
N#CC(C#N)c1ccnc2ccccc12	0	-3	16	10	x
SMILES	aDG glyco up	NadD block	MPTP inh	H9c2 TAG inh	Rh123 counter	others
COc1ccc(C2/C=C\CN(C(=O)Nc3ccccc3)CC(=O)N2Cc2ccc(F)cc2)cc1 (configuration not stated)	0	-3	0	5	x
CCc1ccc(OCC(=O)NC(NC(=S)Nc2ccccc2OC)C(Cl)(Cl)Cl)cc1 (configuration not stated)	1	8	92*	x	89*
O=C(c1ccccc1)N1CCN(c2ncnc3sc4c(c23)CCC4)CC1	3	5	53*	-12	45*
CC1CCC(C(C)C)C(OC(=O)Cn2c(-c3ccc(Cl)cc3)[n+](C)c3ccccc32)C1 (configuration not stated)	0	2	54*	99	79*
COc1ccc(C2=NOC(C(=O)Nc3ccc4c(c3)OCCO4)C2)cc1OC (configuration not stated)	0	0	0	x	x
CCN(C(=O)COC(=O)c1nc(Cl)ccc1Cl)C1CCS(=O)(=O)C1 (configuration not stated)	0	4	-1	-9	x
Cc1cc(C(=O)CSc2n[nH]c(N)n2)c(C)n1-c1ccc(F)cc1	0	3	20	x	x
COc1ccc(NC(=O)Nc2ccc(F)c(Cl)c2)cc1	0	-3	87*	-15	85*
N#CC(=C1C=C(Br)C(=NO)C=C1Cl)c1ccc(Cl)cc1	0	17	83*	5	85*
CC(C)N1CCC2(CC1)N=C(c1ccc3c(c1)OCO3)CC(c1cc(Cl)ccc1O)N2 (configuration not stated)	0	0	69*	-1	-6
N#Cc1ccc(C(=O)N2CCN(C(=O)C3CCCO3)CC2)cc1 (configuration not stated)	0	8	-1	-23	x
Cc1ccccc1S(=O)(=O)Cc1ccc(C(=O)N2CCN(c3ccccc3F)CC2)o1	0	0	-1	x	x
CC(=O)c1cccc(NC(=O)c2csc3c2CCCCC3)c1	0	-6	6	-3	x
CCOC(=O)c1ccc(NC(=O)CCc2nc(-c3ccccc3)no2)cc1	1	-15	62*	3	69*
Nc1nc(NC(=O)c2ccc(Cl)cc2)nn1-c1ccccc1	0	3	81*	x	35*
O=C(Nc1ccc(-n2ccc(C(F)(F)F)n2)cc1)Nc1cccc(Cl)c1	0	-10	75*	-21	65*
CCCN1CCN(C(=O)Nc2cccc(C(F)(F)F)c2)CC1	0	-2	72*	x	92*
Cc1[nH]n(-c2ccccc2)c(=O)c1C(c1ccc(O)c([N+](=O)[O-])c1)c1c(C)[nH]n(-c2ccccc2)c1=O	0	21	91*	-10	74*
CCCCCCCCCCS(=O)(=O)N/N=C/c1ccc(O)cc1	0	-2	79*	14	56*
COc1ccc(CN2CCNC(=O)C2CC(=O)NCCC2=CCCCC2)c(F)c1 (configuration not stated)	0	0	0	11	x
CCCCCCCCCS(=O)(=O)N/N=C/c1cccc([N+](=O)[O-])c1	0	-5	64*	x	61*
COc1ccc(-c2csc(C(O)c3ccccc3)n2)cn1 (configuration not stated)	0	-5	0	-20	x
COc1ccc(NC(=O)NC23CC4(C)CC(C)(CC(C)(C4)C2)C3)cc1	0	3	97*	x	48*

High-throughput results: PubChem BioAssay, Sanford-Burnham Center for Chemical Genomics
